# This is a sample that favours compounds with a hit; in the whole collection about 4% have one here.
# tim23-1 inh = inhibits growth of tim23-1 mutant yeast; 330,000 compounds, 1.3% hits; S. cerevisiae tim23-1 growth, BacTiter-Glo luminescence, 24 h; inhibition, % at 20 µM;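 active means growth inhibition of the mutant yeast at or above 50%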;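 further: temperature-sensitive mutant grown at 25 °C; plate controls were DMSO-treated mutant yeast for no effect and medium wells lacking yeast for full effect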
# NALP3 yeast inh = inhibitors of NALP3 inflammasome in yeast | Yeast reconstituted NLRP3/ASC/caspase-1, beta-gal luminescence, 24 h | inhibition, % at 10 µM | 330,000 compounds, 0.39% hits;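 active means inhibition of 50% or more; inactive means inhibition below 50%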;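 further: plate controls were induced DMSO wells for no effect and uninduced yeast grown without galactose for full effect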
# tim10-1 inh = growth inhibitors of tim10-1 mutant yeast; S. cerevisiae tim10-1 ts strain growth, BacTiter-Glo, 24 h; inhibition, % at 20 µM; 330,000 compounds, 2.2% hits;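 active means inhibition of at least 40%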;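 further: mutant grown at 25 °C; 0% = DMSO wells with yeast and 100% = wells holding no yeast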
# NALP1 inh = NALP1 inhibition | S. cerevisiae NALP1/ASC/caspase-1 growth, X-gal OD620, 72 h | inhibition, % at 10 µM | 280,000 compounds, 0.61% hits | AID 2071; in the data active means inhibition mostly above about 24%, no sharp cut-off; inactive means mostly below about 32%
# TIM10 inh = inhibits growth of TIM10 yeast strain. 330,000 compounds, 1.4% hits. AID 463195. S. cerevisiae TIM10 strain growth, BacTiter-Glo luminescence, 24 h. inhibition, % at 10 µM;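 active means inhibition of 40% or more at the single tested concentration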;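 further: wild-type TIM10 isogenic control strain grown at permissive 25 °C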
# tim23-1 confirm = confirmation of tim23-1 mutant yeast growth inhibitors. shares compounds with tim23-1 inh. inhibition, % at 20 µM. 4,400 compounds, 83% hits. S. cerevisiae tim23-1 growth, BacTiter-Glo luminescence, 24 h;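 active means inhibition above about 39% in either of two replicate wells at 20 µM, limit read from the data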;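 further: temperature-sensitive tim23-1 mutant grown at 25 °C; 0% = DMSO wells with yeast and 100% = medium wells without yeast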
# Starred values were filed as active, the others as inactive; · = no result shown.
SMILES,tim23-1 inh,NALP3 yeast inh,tim10-1 inh,NALP1 inh,TIM10 inh,tim23-1 confirm
C/C(=C\c1ccccc1F)C(=O)c1c(C)cc(C)[nH]c1=O,-5.5,2.7,26.9,5.1,-18.3,·
Cc1ccc(C)c(C(=O)COC(=O)c2n[nH]c3ccccc23)c1,58.3*,8.4,23.4,·,36.1,49.1*
CCOC(=O)c1cnc(-n2nc(C)cc2C)nc1NCCc1ccccc1,50.5*,15.4,16.4,15.1,6.6,57.9*
O=C(Cc1ccccc1)NNC(=S)NC(=O)c1cccs1,-18.6,21.6,24.5,-4.4,8.3,·
O=C(NN=C1c2ccccc2-c2ccccc21)c1ccccc1,50.4*,-3.0,18.6,·,34.1,65.8*
FC(F)(F)c1ccc(/C=N/n2c(C3CCCCC3)n[nH]c2=S)cc1,64.0*,32.7,36.5,-4.9,26.1,29.8
O=C(C1CCC(=O)N(C2CCCC2)C1)N1CCC(Oc2ccccc2Cl)CC1 (stereo not drawn),9.2,11.2,13.3,14.0,10.7,·
NC(=S)N/N=C/c1coc2cc(Br)ccc2c1=O,58.4*,5.0,28.2,-0.3,32.5,58.5*
CCOc1ccc(OCCSc2nc3ccccc3[nH]2)cc1,60.1*,28.0,15.7,-42.3,26.4,31.9
O=C(N/N=C/C(Cl)=C\c1ccccc1)c1cnccn1,9.4,19.0,3.7,16.0,0.0,·
COc1ccc(C(C[N+](=O)[O-])c2c(C)cc3ccccn23)c(OC)c1 (stereo not drawn),81.7*,32.3,35.1,14.7,22.5,74.7*
CCOC(=O)N1CCN(CCC(=O)Nc2cccc(C)c2)CC1,7.5,-2.1,3.8,-2.0,-9.1,·
COC(=O)c1cc(S(=O)(=O)NCCN2CCOCC2)cn1C,7.7,-7.1,17.0,8.0,6.0,·
CC1=CC[C@@]23CCCN2C(=O)CCC[C@H]3C1,88.5*,·,12.7,·,-4.9,7.0
CCOC(=O)C1CCN(C(=O)C2CCCN(S(=O)(=O)c3ccc(OCC)c(Cl)c3)C2)CC1 (stereo not drawn),20.4,22.2,23.3,·,15.0,·
CCCNC(=S)Nc1cc2oc3ccccc3c2cc1OC,51.9*,30.9,27.5,7.7,29.1,52.1*
CC(C)(C)N1C(=O)c2ccc(C(=O)Nc3nccs3)cc2C1=O,57.6*,24.6,4.7,2.9,7.9,58.8*
O=C(Nc1ccc(N2CCN(Cc3ccccc3F)CC2)cc1)c1ccc([N+](=O)[O-])o1,56.3*,27.5,39.0,31.6,11.7,41.4*
O=C(CN1CCCCC1)Nc1nnc(-c2ccc([N+](=O)[O-])cc2)s1,90.5*,34.2,-9.8,1.3,5.9,23.9
O=C(Nc1cccc(-n2cnnn2)c1)c1ccc(C(F)(F)F)cc1,12.8,10.5,1.9,·,9.7,·
COc1cccc(NC(=O)N2CCCC2C(=O)Nc2cc(C)ccc2OC)c1 (stereo not drawn),10.3,18.0,12.3,26.0,14.0,·
O=C(NCCCn1ccnc1)Nc1ccc2c(c1)OCO2,0.0,-9.0,4.3,19.8,-10.5,·
Cc1ccc(-c2cc(-c3cccs3)[nH]n2)c(O)c1,51.3*,25.5,15.1,1.5,34.9,34.2
CS/C(Nc1cc(Cl)ccc1Cl)=C(/C#N)C(=O)c1ccco1,58.6*,1.5,33.0,7.9,24.9,51.8*
O=C(Nc1ccc2nn(-c3ccccc3)nc2c1)c1cccnc1,52.1*,36.6,-12.8,19.5,7.7,37.2
SMILES,tim23-1 inh,NALP3 yeast inh,tim10-1 inh,NALP1 inh,TIM10 inh,tim23-1 confirm
CCN1CCN(c2nc(-c3ccccn3)nc3ccccc23)CC1,-97.8,13.5,-34.9,8.9,-24.4,·
COc1ccccc1NC(=S)N(Cc1ccccn1)Cc1ccccc1Cl,29.8,5.9,39.5,2.8,31.2,·
COc1ccc(C2=C(C=O)Cc3ccccc3O2)cc1,51.1*,40.3,33.3,·,24.8,52.9*
Cc1cccc(/N=C/c2c(O)ccc3oc4c(c23)CCCC4)n1,70.1*,1.8,36.7,36.5,36.7,74.5*
O=S(=O)(NNc1ccc(F)cc1F)c1cccc(Cl)c1,8.4,14.8,-5.6,2.1,9.5,·
O=S(=O)(c1cccc(-c2cn3ccccc3n2)c1)N1CCCCC1,30.0,7.9,23.0,-6.6,-2.1,·
Clc1ccc(-c2nnc3sc(-c4ccccn4)nn23)cc1,·,·,·,-23.2,·,·
NC1=C(Br)C(=O)c2ccccc2C1=O,55.9*,28.9,24.6,15.7,32.7,51.7*
CC(=O)NNc1nc(-c2ccccc2)c2cc(Br)ccc2n1,-23.5,10.2,9.9,·,11.4,·
CC(=O)c1c(C)[nH]c(C(=O)N2CCN(c3ccccn3)CC2)c1C,2.2,12.8,0.5,-7.7,-0.1,·
CCOc1ccc(N2CC(O)=C(c3nc4ccccc4c(=O)[nH]3)C2=N)cc1,-22.5,18.6,-30.3,7.2,-2.2,·
Cc1ccc2oc(=O)c(-c3ccc(O)cc3)c(C)c2c1,52.1*,17.2,22.6,·,13.0,46.7*
Cc1n[nH]c(C)c1N=Nc1ccc(Br)cc1,62.3*,2.3,-36.3,0.8,27.7,24.9
COc1ccc(C(=O)NCC(=O)Nc2ccc(-c3ccccc3)cc2)cc1,-16.4,10.0,-6.4,10.7,-13.6,·
Cc1ccc(CN2C(=O)C(=O)c3cc(C)ccc32)cc1,78.5*,26.2,15.5,·,25.3,84.0*
CC(C)(C)c1ccc(-c2nc(C=O)c3ccccn23)cc1,52.4*,12.8,33.4,-14.2,38.1,49.5*
CC(Oc1ccc(Cl)cc1)C(=O)N/N=C/c1ccsc1 (stereo not drawn),30.3,17.9,-2.8,30.0,10.8,·
Cc1cc(=O)nc2c3ccccc3n(C(C)C(=O)NCCN3CCOCC3)n12 (stereo not drawn),10.5,14.8,17.3,10.5,-7.4,·
CC(OC(=O)/C=C/c1ccco1)C(=O)NC1CCCCC1C (stereo not drawn),19.0,19.3,14.5,·,9.8,·
COc1ccccc1Nc1nc(N)nc(CSC(=S)N2CCC(C)CC2)n1,50.1*,-12.9,39.0,10.5,34.6,36.1
Nc1c(C(=O)Nc2ccc3c(c2)OCCO3)nnn1Cc1ccccc1Cl,65.5*,34.5,8.2,·,-17.7,42.3*
NC(=S)NNc1cccc2cccnc12,58.0*,14.7,19.6,-11.1,17.5,18.6
CC(C)(C)c1nnc(N/N=C/c2ccccc2O)n(N)c1=O,62.3*,-2.7,34.3,8.7,37.4,47.0*
O=C(O)C1CCC(N2C(=O)c3c(Cl)c(Cl)c(Cl)c(Cl)c3C2=O)CC1 (stereo not drawn),·,·,·,7.9,·,·
Cc1cccc(CSc2nnc(-c3ccccn3)n2N)c1,21.8,8.0,5.0,21.2,15.8,·
COc1ccccc1C(=O)Nc1nnc(-c2ccc3c(c2)CCCC3)o1,52.1*,27.1,24.6,29.5,39.3,56.4*

# From PubChem BioAssay
